# Test results as given in PubChem BioAssay (EPA / NIEHS).
# Where “and” joins values, the source holds several entries; their conditions need not be identical. Equal entries are not always repeated. Records with an inconclusive call do not appear. A structure can be active in one record and inactive in another. Calls of active or inactive are those of the source. How the source made its calls, unless noted: active means hit-call score of the fitted dose curve at least 0.9, where 1 is the maximum; inactive means score below 0.9.
# Assays:
# [1] = BSK_BT_PBMCCytotoxicity: PBMC Cytotoxicity Assessment in the BioMAP Diversity Plus: BT Assay (AID 2284225); details: primary human B cells with PBMC;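 further: PBMC viability measured by Alamar Blue dye reduction fluorescence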
# Method in brief: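 Viability by Alamar Blue reduction (6 h, ex/em 546/580 nm) after 90 h culture of SEB/TSST-1-activated PBMC (20 ng/mL each) given compound 1 h before activation. DMSO served as baseline for curve fitting.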
# [2] = read-out: Secreted IgG (sIgG), gene 3500; test: BSK_BT_sIgG: BioMAP Diversity Plus: BT Assay for Secreted IgG (sIgG) Biomarker Activity (AID 2284226); details: primary human B cells with PBMC
# Method in brief: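 ELISA quantitation of secreted IgG from human B cells co-cultured with PBMC, sampled 24 h post-dosing. Values fitted relative to DMSO vehicle as baseline, positive fitting direction.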
# [3] = read-out: Interleukin 6 (IL6), IL6 (gene 3569); test: BSK_BT_xIL6: BioMAP Diversity Plus: BT Assay for Interleukin 6 (IL6) Biomarker Activity (AID 2284228); details: primary human B cells with PBMC
# Method in brief: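 IL-6 secretion measured (Luminex xMAP) in human primary B cell + PBMC co-culture at 24 h of chemical exposure; DMSO served as negative control and activity baseline, with curves fitted for increase.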
# [4] = CCTE_Mundy_HCI_Cortical_Synap_Neur_Matur_SynapseCount: CCTE's Synaptogenesis and Neurite Maturation Assay in rat cortical cells for Synapse Count, Mundy Lab (AID 2284218)
# Method in brief: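 High-content imaging of synaptophysin puncta per MAP2-positive neuron (Hoechst nuclei) in rat cortical cells exposed DIV 7–12 after glial arrest with AraC at DIV 5; decrease relative to DMSO scored.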
# [5] = CCTE_Mundy_HCI_hN2_NOG_NeuriteCount: CCTE's Neurite Outgrowth Assay in human hN2 cells for Neurite Count, Mundy Lab (AID 2284219; active means hit-call score of the fitted dose curve at least 0.9, where 1 is the maximum)
# Method in brief: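 In this morphology assay, hNP1-derived neurons received test chemical 2 h post-plating and were fixed two days later in warm paraformaldehyde/sucrose containing Hoechst 33342. Neurites, labelled by rabbit anti-βIII-tubulin (1:800) and Alexa Fluor-488 (1:500), were counted automatically.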
# [6] = CCTE_Mundy_HCI_hN2_NOG_NeuriteLength: CCTE's Neurite Outgrowth Assay in human hN2 cells for Neurite Length, Mundy Lab (AID 2284220; active means hit-call score of the fitted dose curve at least 0.9, where 1 is the maximum)
# Method in brief: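 Read-out is neurite length from high-content imaging of βIII-tubulin/Alexa Fluor-488-labelled neurons, referenced to DMSO controls.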
# [7] = CCTE_Mundy_HCI_hN2_NOG_NeuronCount: CCTE's Neurite Outgrowth Assay in human hN2 cells for Neuron Count, Mundy Lab (AID 2284221; active means hit-call score of the fitted dose curve at least 0.9, where 1 is the maximum)
# Method in brief: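 Read-out is the number of betaIII-tubulin-positive neurons imaged by automated high-content analysis, with DMSO as negative control.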
# [8] = CCTE_Mundy_HCI_Cortical_Synap_Neur_Matur_NeuriteCount: CCTE's Synaptogenesis and Neurite Maturation Assay in rat cortical cells for Neurite Count, Mundy Lab (AID 2284222);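 on outcome: exposure from day 7 to day 12 in vitro with readout at day 12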
# Method in brief: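 Rat primary cortical cells; AraC added at DIV 5, chemicals dosed with media change at DIV 7 through DIV 12. MAP2/synaptophysin/Hoechst immunostaining, high-content imaging of neurite number; fitted relative to DMSO.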
# [9] = CCTE_Mundy_HCI_Cortical_Synap_Neur_Matur_CellBodySpotCount: CCTE's Synaptogenesis and Neurite Maturation Assay in rat cortical cells for Cell Body Spot Count, Mundy Lab (AID 2284223)
# Method in brief: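 Chemicals were applied to AraC-treated rat primary cortical cells at DIV 7 and measured at DIV 12. Fixed cells were labelled for MAP2, synaptophysin and nuclei, and high-content imaging gave cell body synaptophysin spot counts per neuron relative to DMSO.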
# [10] = CCTE_Mundy_HCI_hNP1_Pro_ResponderAvgInten: CCTE's Proliferation Assay in human neuroprogenitor cells, Mundy Lab (AID 2284224; active means hit-call score of the fitted dose curve at least 0.9, where 1 is the maximum;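 further: human neural progenitor cells hNP1 derived from WA09 embryonic stem cells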)
# Method in brief: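 Proliferation read as average intensity of BrdU-positive cells, imaged at 26.25 h post-dosing: chemical exposure started after 40–44 h culture, BrdU during final 4 h, paraformaldehyde fixation. Positive-direction fit relative to DMSO.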
smiles,measurement,setting,value
N#Cc1c(-c2ccc(Cl)cc2)[nH]c(C(F)(F)F)c1Br,AC50,[1],2.33 µM (active)
same,AC50,[2],0.309 µM (active)
same,AC50,[3],0.556 µM (active)
O=P(OCC(Br)CBr)(OCC(Br)CBr)OCC(Br)CBr (configuration not stated),outcome,[1],inactive
same,AC50,[2],16.9 µM (active)
same,AC50,[3],17.4 µM (active)
CCC1(c2ccccc2)C(=O)N=C(O)NC1=O (configuration not stated),outcome,[4],inactive
same,outcome,[5],inactive
same,outcome,[6],inactive
same,outcome,[7],inactive
same,outcome,[8],inactive
same,outcome,[9],inactive
O=P1(N(CCCl)CCCl)NCCCO1 (configuration not stated),outcome,[4],inactive
same,outcome,[5],inactive
same,outcome,[6],inactive
same,outcome,[8],inactive
same,outcome,[9],inactive
CC(C)(C)c1ccccc1OP(=O)(Oc1ccccc1)Oc1ccccc1,AC50,[4],2.69 µM (active)
same,outcome,[8],inactive
same,outcome,[9],inactive
same,outcome,[1],inactive
same,AC50,[2],13.5 µM (active)
same,AC50,[3],29.2 µM (active)
COC(=O)C(F)(F)C(F)(F)OC(F)(C(F)(F)F)C(F)(F)OC(F)=C(F)F (configuration not stated),outcome,[1],inactive
same,outcome,[2],inactive
same,outcome,[3],inactive
CCCCC(CC)COC(=O)c1c(Br)c(Br)c(Br)c(Br)c1C(=O)OCC(CC)CCCC (configuration not stated),outcome,[1],inactive
same,outcome,[2],inactive
same,outcome,[3],inactive
O=S(=O)(F)C(F)(F)C(F)(F)C(F)(F)C(F)(F)C(F)(F)C(F)(F)C(F)(F)C(F)(F)F,outcome,[1],inactive
same,outcome,[2],inactive
same,outcome,[3],inactive
CCOP(=S)(OCC)SCn1nnc2ccccc2c1=O,outcome,[1],inactive
same,AC50,[2],20 µM (active)
same,outcome,[3],inactive
OCC(F)(F)OC(F)(F)C(F)(F)OC(F)(F)CO,outcome,[1],inactive
same,outcome,[2],inactive
same,outcome,[3],inactive
CCOP(=S)(NC(C)C)Oc1ccccc1C(=O)OC(C)C (configuration not stated),outcome,[1],inactive
same,AC50,[2],14.2 µM (active)
same,AC50,[3],14.3 µM (active)
OCC(F)(F)OC(F)(F)C(F)(F)OC(F)(F)C(F)(F)OC(F)(F)F,AC50,[1],30.7 µM (active) and 43.3 µM (active)
same,AC50,[2],50.4 µM (active) and 44.2 µM (active)
same,AC50,[3],46.6 µM (active) and 45.2 µM (active)
CCOP(=S)(OCC)SCSCC,AC50,[4],50 µM (active) and 67.7 µM (active)
same,AC50,[8],81.1 µM (active)
same,outcome,[8],inactive
same,AC50,[9],77.6 µM (active)
same,outcome,[9],inactive
same,outcome,[10],inactive
CO/N=C(/C(=O)OC)c1ccccc1COc1ccccc1C,AC50,[4],3.28 µM (active)
same,AC50,[8],5.23 µM (active)
same,AC50,[9],3.33 µM (active)
same,outcome,[10],inactive
CCCCC(CC)COP(=O)(Oc1ccccc1)Oc1ccccc1 (configuration not stated),outcome,[4],inactive
same,outcome,[8],inactive
same,outcome,[9],inactive
same,AC50,[1],36.7 µM (active)
same,AC50,[2],16.1 µM (active)
same,AC50,[3],20 µM (active)
CC(O)C(F)(F)C(F)(F)F (configuration not stated),outcome,[1],inactive
same,outcome,[2],inactive
same,outcome,[3],inactive
FC(F)(F)C(F)(C(F)(F)F)C(F)(F)C(F)(F)CC1CO1 (configuration not stated),outcome,[10],inactive
same,outcome,[1],inactive
same,outcome,[2],inactive
same,outcome,[3],inactive
CCOc1ccc(C(C)(C)COCc2cccc(Oc3ccccc3)c2)cc1,AC50,[4],15 µM (active)
same,outcome,[8],inactive
same,outcome,[9],inactive
same,outcome,[10],inactive
COP(=O)(O)OC,outcome,[1],inactive
same,outcome,[2],inactive
same,outcome,[3],inactive
C=CC(=O)OCC(F)(F)C(F)F,outcome,[10],inactive
same,AC50,[1],30 µM (active) and 23.6 µM (active)
same,AC50,[2],43 µM (active) and 48.8 µM (active)
same,AC50,[3],34.1 µM (active) and 31.7 µM (active)
O=C(O)C(F)(OC(F)(F)C(F)(F)C(F)(F)F)C(F)(F)F (configuration not stated),outcome,[4],inactive
same,outcome,[8],inactive
same,outcome,[9],inactive
same,outcome,[10],inactive
same,AC50,[1],0.22 µM (active)
same,outcome,[1],inactive
same,outcome,[2],inactive
same,outcome,[3],inactive
O=C(O)C=CC(F)(C(F)(F)F)C(F)(F)F,outcome,[1],inactive
same,outcome,[2],inactive
same,outcome,[3],inactive
O=C(O)C(F)(F)OC(F)(F)C(F)(F)OC(F)(F)F,outcome,[1],inactive
same,outcome,[2],inactive
same,outcome,[3],inactive
CC(Cl)CN(C)C (configuration not stated),outcome,[1],inactive
same,outcome,[2],inactive
same,outcome,[3],inactive
CC(C)Nc1ccc(Nc2ccccc2)cc1,AC50,[1],2.89 µM (active)
same,AC50,[2],2.73 µM (active)
same,AC50,[3],4.22 µM (active)
ClC(Cl)=C(c1ccc(Cl)cc1)c1ccccc1Cl,AC50,[1],37.2 µM (active)
same,AC50,[2],29.6 µM (active)
same,AC50,[3],30 µM (active)
Cc1ccc2c(c1N)C(=O)c1ccccc1C2=O,outcome,[1],inactive
same,outcome,[2],inactive
same,AC50,[3],0.144 µM (active)
c1ccc2c(c1)sc1ccccc12,outcome,[1],inactive
same,outcome,[2],inactive
same,outcome,[3],inactive
NC(=O)C(F)(F)C(F)(F)F,outcome,[1],inactive
same,outcome,[2],inactive
same,outcome,[3],inactive
C=CC(=O)OCC(CC)(COC(=O)C=C)COC(=O)C=C,AC50,[1],2.98 µM (active)
same,AC50,[2],0.516 µM (active)
same,AC50,[3],1.46 µM (active)
CCOP(=S)(S)OCC,outcome,[1],inactive
same,AC50,[2],4.15 µM (active)
same,outcome,[3],inactive
Nc1ccc([N+](=O)[O-])cc1Cl,outcome,[1],inactive
same,outcome,[2],inactive
same,outcome,[3],inactive
O=C(O)C(F)(F)OC(F)(F)C(F)(F)OC(F)(F)C(=O)O,outcome,[1],inactive
same,outcome,[2],inactive
same,outcome,[3],inactive
